Abs 340nm – compound light absorbance at 340 nm, profiling panel, artefact control, biochemical, MLSMR library, data from PS, PMK, MK assays; 65,000 tested, under 10 active; fold change at 10 µM; compound absorbance at 340 nm, fold over control; AID 708, 2007;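 active means at 10 µM dose, initial 340 nm absorbance at least 2 fold that of control wells; inactive means change under 2 fold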;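 further: initial absorbance extrapolated from kinetic A340 decline of NADH oxidation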
NADH enzymes – inhibitors of PK/LDH coupling enzymes, profiling panel, artefact control, biochemical, MLSMR library; IC50, µM (titrated, usually from 10 µM), without a hit: top-dose inhibition; 0.02% of 65,000 active; AID 774, 2007; coupled PK/LDH NADH assays, four targets;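 active means single-dose screening hits from any of four coupled enzyme assays that gave an IC50 when retested across doses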;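 further: the DPM-DC format reads NADH fluorescence rather than 340 nm absorbance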
PMK inhibit – S. pneumoniae PMK inhibitors, primary screen, biochemical, mevalonate pathway, pilot trial included; 0.49% of 65,000 active; AID 539, 2006; purified PMK, PK/LDH-coupled NADH absorbance 340 nm; inhibition, % at 10 µM; phosphomevalonate kinase (Streptococcus pneumoniae D39);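 active means top-ranked compounds by inhibition in the single 10 µM screen, taking a fixed number of the strongest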;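 further: 0% = full reaction with DMSO carrier and 100% = background rate without enzyme reaction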
Spn MK inh – S. pneumoniae MK inhibitors, primary screen, biochemical, PK/LDH-coupled NADH absorbance; purified MK, PK/LDH-coupled NADH absorbance 340 nm; inhibition, % at 10 µM; 0.48% of 65,000 active; AID 555, 2006;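 active means ranked among the strongest by inhibition in the single 10 µM screen, a fixed top-ranked set picked for dose follow-up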
Fluor 339 460 – intrinsic fluorescence of library compounds, ex339/em460 – biochemical, MLSMR library, data from DPM-DC assay, artefact control, profiling panel; fluorescence fold increase at 10 µM; 5.5% of 65,000 active; compound autofluorescence, ex339/em460 nm, NADH buffer; hits give high values; 1 = no-compound wells, NADH background;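 active means at 10 µM, mean starting fluorescence two-fold or more over control wells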;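 further: signal is the first read of a kinetic run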
Spn DPM-DC inh – S. pneumoniae DPM-DC inhibitors, primary screen, biochemical, PK/LDH-coupled NADH fluorescence; diphosphomevalonate decarboxylase (Streptococcus pneumoniae D39); purified DPM-DC; calls only at 10 µM; 0.49% of 65,000 active; AID 556, 2006;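 active means the 320 compounds with the highest percent inhibition in the single-dose primary screen, excluding strongly autofluorescent ones, cut at about 32% in these data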;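 further: kinetic rate of NADH fluorescence loss reporting ADP formed by the decarboxylase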
* marks the source's active call; other numbers are inactive results; i = inactive; . = no result shown; + = active, no number. Only some compounds are listed: those with a hit (about 6.8% of all), similar ones and a draw of the others.

SMILES	Abs 340nm	NADH enzymes	PMK inhibit	Spn MK inh	Fluor 339 460	Spn DPM-DC inh
Cc1[nH]c2ccccc2c1C(=O)CN1CCCCC1CCO (centres undefined)	1	7%	14	6	1	i
CCOC(=O)c1cn2c3c(c(F)c(F)c(F)c3c1=O)SC(N1CCCC1)=N2	1.1	4%	4	4	2.7*	i
COc1ccc2nc(/N=C(\N)NC(=O)C(C)(C)C)nc(C)c2c1	1	7%	6	2	2	i
CNC(=O)c1sc2nc(-c3ccc(OC)cc3)cn2c1C	1.1	4%	11	0	1.1	i
COCCN(CCOC)Cc1c(C)[nH]c2c(C)c(C)ccc2c1=O	1.1	5%	10	3	1.1	i
CCCc1cc(=O)[nH]c(SCC(=O)NC2CCCCC2)n1	1	4%	5	5	1	i
COC(=O)CSc1nc2cc(OC)ccc2cc1C#N	1.1	7%	2	4	2.3*	i
CCn1c(SCC(=O)Nc2ccc(Cl)cc2)nnc1C1CC1	0.99	9%	58*	4	1	i
COc1ccc(C(=O)NCc2cn3c(C)csc3n2)cc1OC	1	36%	4	3	1.1	+
COc1ccc(S(=O)(=O)Nc2nnc(C)s2)cc1	1	10%	30*	1	1.1	i
CCOCCOCN(C#N)c1nc(OC)nc(N(C)C)n1	1.1	8%	18	5	1.1	i
Cc1ccc(C(C)C)c(OCCNc2nc3c(c(=O)n(C)c(=O)n3C)n2C)c1	1	1%	0	2	1.1	i
CCn1c2c(c3cc(Cl)ccc31)CCCC2=O	1	8%	4	4	1.8	i
CCc1cc2c(=O)c(Oc3ccccc3F)c(C)oc2c(CN(C)C)c1O	1.2	13%	23	2	2.2*	.
COc1ccccc1-n1c(N)c(C(=O)NCC2CCCO2)c2nc3ccccc3nc21 (centres undefined)	0.89	11%	15	7	2.4*	.
COc1cccc(C(=O)N2CCN(Cc3ccc4c(c3)OCO4)CC2)c1OC	1	3%	0	8	1.1	i
Cc1c(O)ccc2c3c(c(=O)oc12)CCCC3	1.1	9%	8	9	3.9*	.
O=C(OCc1cc(Cl)ccc1OC(F)F)c1cc(S(=O)(=O)O)ccc1O	1	6%	11	0	2.1*	.
CC1(C)CC(=O)C(C=NCCN2CCN(CCc3ccccc3)CC2)=C(O)C1	1	3%	+	1	1.1	i
CC1(C)CC(=O)C(C=NCCN2CCN(C(=O)c3ccccc3)CC2)=C(O)C1	1	4%	0	11	1.1	i
COc1cc(-c2cc3nc(C)c(C)c(=O)n3[nH]2)cc(OC)c1OC	1	4%	4	0	2*	i
COc1ccc(CN2CCN(C(=O)c3cc(OC)c(OC)c(OC)c3)CC2)cc1OC	1.1	21%	0	62*	1.1	i
CC(C)Cn1cc(C(=O)N2CCOCC2)c2c3ccccc3n(C)c2c1=O	1.1	8%	14	2	2.6*	i
Cn1c(SCC(=O)NCc2ccco2)nc2ccccc2c1=O	1	14%	25*	16	1.1	i
Cc1ccc2c(c1)c1c3n2CCN(C(=O)Cn2c(-c4ccccc4)noc2=O)C3CCC1 (centres undefined)	1	10%	12	4	3.2*	i
SMILES	Abs 340nm	NADH enzymes	PMK inhibit	Spn MK inh	Fluor 339 460	Spn DPM-DC inh
COc1ccc2c3c(cccc13)NN=C2C	1.1	2%	5	2	1.1	i
COc1cc(Cl)c(S(=O)(=O)NCc2cccnc2)cc1Cl	1	2%	2	3	1.1	i
O=C(C1CCC(=O)N1Cc1ccccc1Cl)N1CCN(c2ccc(F)cc2)CC1 (centres undefined)	0.98	6%	14	4	1.1	i
CCOc1ccc2cc(C#N)c(SCC(=O)N3CCCC3)nc2c1	1	8%	9	13	2.1*	i
COc1cc(OC)c(C2C3=C(CCCC3=O)Nc3nc4ccccc4n32)cc1OC (centres undefined)	1.1	7%	12	8	1.1	i
Cc1noc(/C=C/N(C)C)c1S(=O)(=O)N1CCCC(C(=O)NCCC2=CCCCC2)C1 (centres undefined)	1.1	3%	10	7	1	i
CCOC(=O)CCc1c(C)c2ccc(O)cc2oc1=O	1.1	12%	14	9	3.7*	.
COCCNc1oc(-c2ccc(Cl)cc2)nc1C#N	1.1	5%	10	0	2.4*	.
Cc1cc(NCCN2CCOCC2)n2c(nc3ccccc32)c1C#N	1.1	11%	7	15	3.7*	.
Cc1ccc2nc3c(cc(C(=O)NCCCn4ccnc4)n3C)c(=O)n2c1	1.1	2%	4	0	3.9*	.
O=c1c2ccccc2nnn1CSc1nnc(-c2cccs2)n1Cc1ccccc1	1	31%	10	76*	1	i
Cc1ccc(C(C(=O)NCCc2ccccc2)N(C(=O)c2csnn2)C2CC2)o1 (centres undefined)	0.99	6%	9	7	1.1	i
COC(=O)c1[nH]c2ccc(Cl)cc2c1NC(=O)CN1CCc2cc(OC)c(OC)cc2C1	1	6%	6	8	1.5	i
O=c1oc2c3c4c(cc2c(C(F)(F)F)c1CCN1CCOCC1)CCCN4CCC3	1	4%	4	0	1.1	i
O=C(OCC(=O)N1CCOCC1)c1ccc[nH]c1=O	1	5%	9	6	1.1	i
O=S(=O)(c1ccc2oc(-c3ccncc3)nc2c1)c1ccc2oc(-c3ccncc3)nc2c1	1	3%	6	4	1.2	i
CC(C)C(c1nnnn1CCc1ccccc1)N1CCOCC1 (centres undefined)	1	0%	0	0	1.1	i
COCCn1c(=NC(=O)CSC(C)=O)sc2cc(OC)ccc21	1.1	13%	4	5	1.4	i
CC(C)CN(CC(C)C)c1nnc(N)s1	1	7%	10	8	1	i
CN(C)c1oc(-c2ccccc2)nc1C#N	1.1	14%	20	8	2.1*	.
CCOC(=O)c1sc(C)c(C(N)=O)c1NC1=NCCCCC1	1.1	11%	8	7	2*	i
CCN1C(=O)c2cccc3c(S(=O)(=O)NCc4ccco4)ccc1c23	1.1	7%	3	8	2.3*	i
O/N=C(\c1ccc(Cl)cc1)c1cc2ccccc2o1	1	2%	0	7	1.1	i
